Screening data: PubChem, National Center for Advancing Translational Sciences (NCATS)
HT1080 IDH1KD tx: toxicity to HT-1080 IDH1 knockdown cells (counter line); HT-1080 IDH1 knockdown viability, ATP luminescence, 48 h; AID 686971; Potency, µM (series often up to 46.1 µM), usual class: cytotoxic; actives 2% (n = 360,000)
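HT-1080-IDH1KD cells (IDH1 knocked down), 750/well in RPMI with 5% FBS, treated with compound 48 h at 37 degrees C. Viability by CellTiter-Glo luminescence, normalised to DMSO and no-cell wells; concentration-response curves classed.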
HT1080NT lethal: kills 2HG-producing HT-1080-NT fibrosarcoma cells; AID 686970; HT-1080-NT fibrosarcoma viability, CellTiter-Glo ATP luminescence, 48 h; actives 1.6% (n = 360,000); Potency, µM (top dose mostly 46.1 µM), most hits filed as cytotoxic;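 also: NT is the 2HG producing partner of a matched IDH1 knockdown line; nearly all actives have a fitted effect of over 55% in size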
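HT-1080-NT; 750 cells/well; 5% FBS RPMI; 48 h compound, 37 degrees C; CellTiter-Glo luminescence; curve fitting and curve-class assignment.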
TDP1 cell noCPT: qHTS for Inhibitors of human tyrosyl-DNA phosphodiesterase 1 (TDP1): qHTS in cells in absence of CPT; DT40 Tdp1-/- hTDP1 cells, no CPT, ATP luminescence, 48 h; actives 15% (n = 420,000); Potency, µM (top dose mostly 46.2 µM), usual class: inhibitors; also: nearly all actives have a fitted effect of over 55% in size
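DT40 Tdp1-/-;hTDP1 cells, no CPT (DMSO vehicle only), 400 cells/well; compounds pin-transferred; ≥48 hr, 37 °C; CellTiter-Glo 30 min RT dark, luminescence read.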
IL1B secr inh: blocks inflammasome-driven IL-1 beta release; THP-1 LPS/ATP IL-1B secretion, AlphaLISA, 16 h; active compounds read low; actives 4.7% (n = 360,000); activity change, % at 57.5 µM; in the data active = activity change below about -50%; inconclusive = mostly about -30% to -49%
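Secreted IL-1B measured by AlphaLISA bead assay after 16 h compound exposure of THP-1 cells; compounds (final up to 57.5 uM) added 1 h before LPS (250 ng/mL) and ATP (1.25 mM) stimulation; lower signal means less secretion.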
DT40 TDP1 CPT: DT40-hTDP1 cell growth loss with CPT. chicken DT40 Tdp1-/-;hTDP1 cells + 20 nM CPT, ATP luminescence, 48 h. Potency, µM (series often up to 46.2 µM), most hits filed as inhibitors. actives 12% (n = 420,000). AID 686979; also: nearly all actives have a fitted effect of over 55% in size
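Cell growth measured by CellTiter-Glo luminescence after a minimum 48 h, 37 C compound exposure with 20 nM CPT in Tdp1-knockout DT40 cells stably expressing hTDP1, seeded 400/well; qHTS titration format.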
Large screens that a line does not name were inactive; ! = not confirmed by another sample. Only some compounds are listed: those with a hit (about 19% of all), similar ones and a draw of the others. Unless noted, calls follow the shape of the dose curve; as a rule, active = well fitted curve in the direction sought with a large enough effect; inconclusive = small, poorly fitted or top-dose-only effect, or another doubt; inactive = no such curve, though single readings can be large; an effect the other way counts as inactive or inconclusive.

S=c1[nH]nc(COc2ccccc2)n1-c1ccc(Cl)cc1	TDP1 cell noCPT 23µM
Cc1nc2ccc(S(=O)(=O)N(CC(=O)Nc3cccc(C)c3C)Cc3ccccc3)cc2s1	TDP1 cell noCPT inconclusive (no result: HT1080 IDH1KD tx, HT1080NT lethal, IL1B secr inh)
CC(C)Cn1c(SCC(=O)NC(=O)NC2CCCC2)nc2ccccc21	HT1080 IDH1KD tx inconclusive, HT1080NT lethal inconclusive, TDP1 cell noCPT 16µM, DT40 TDP1 CPT 26µM
CC(C)CN1C(Nc2ccccc2)=NC[C@@H]1C	none
Cc1ccc(NS(=O)(=O)c2sc3ccc(Cl)cc3c2C)cc1	HT1080 IDH1KD tx inconclusive, HT1080NT lethal inconclusive, TDP1 cell noCPT inconclusive, IL1B secr inh -85, DT40 TDP1 CPT inconclusive
O=C(COc1coc(CN2CCCc3ccccc32)cc1=O)Nc1ccccc1	TDP1 cell noCPT 5.8µM, DT40 TDP1 CPT inconclusive
CCOC(=O)c1ccccc1NC(=O)Cn1c(=O)n(CCC(=O)N2CCc3ccccc3C2)c(=O)c2ccccc21	TDP1 cell noCPT 8.2µM, DT40 TDP1 CPT 21µM (no result: HT1080 IDH1KD tx, HT1080NT lethal, IL1B secr inh)
CCOc1cc(C(=O)Nc2ccc3c4c(cccc24)C(=O)N3CC)cc(OCC)c1OCC	TDP1 cell noCPT 23µM, DT40 TDP1 CPT inconclusive
C[C@@]12C(=O)Nc3cc(F)c(F)cc3C(=O)N1[C@H]1c3cc(Cl)ccc3OC[C@@H]1[C@@H]2c1ccccc1	HT1080 IDH1KD tx inconclusive, HT1080NT lethal inconclusive, TDP1 cell noCPT inconclusive, DT40 TDP1 CPT inconclusive
COC(=O)c1cc(S(=O)(=O)N2CCN(c3ccc(C)cc3C)CC2)cn1C	DT40 TDP1 CPT inconclusive (no result: HT1080 IDH1KD tx, HT1080NT lethal, IL1B secr inh)
COc1cccc(/C=N/NC(=O)c2nnn(-c3nonc3N)c2C(C)C)c1OCc1ccc(F)cc1	HT1080 IDH1KD tx inconclusive, TDP1 cell noCPT inconclusive, IL1B secr inh -69.7, DT40 TDP1 CPT inconclusive
O=C(CCCOC(=O)c1ccc(O)cc1O)c1ccc(Br)cc1	TDP1 cell noCPT 23µM, DT40 TDP1 CPT inconclusive
CCCCNC(=O)Nc1ccc2c(c1)N(C)C(=O)c1ccccc1S2	TDP1 cell noCPT 16µM, DT40 TDP1 CPT inconclusive
CCN(CC(=O)Nc1cc(Cl)cc(Cl)c1)CC(=O)NC1CCS(=O)(=O)C1 (centres undefined)	TDP1 cell noCPT inconclusive
CCCCCC(=O)Nc1ccc(NC(=O)c2cc3ccccc3o2)c(OC)c1	TDP1 cell noCPT 4.6µM, DT40 TDP1 CPT 6.5µM (no result: HT1080 IDH1KD tx, HT1080NT lethal, IL1B secr inh)
CN(C)c1ccc(N=Cc2nc(-c3ccccc3)oc2OC(=O)c2ccccc2)cc1	TDP1 cell noCPT 23µM, DT40 TDP1 CPT 18µM
CC(=O)Nc1cccc(NC(=O)Nc2cccc(Cl)c2C)c1	none
CCOc1ccc(C2C(C(=O)c3cccs3)=C(O)C(=O)N2CCCn2ccnc2)cc1 (centres undefined)	none
C=C1c2cccc(C(F)(F)F)c2O[C@H](C(=O)OCC)[C@H]1OC	none
CC(O)CNc1nc2c(c(=O)n(C)c(=O)n2C)n1C/C=C/c1ccccc1 (centres undefined)	TDP1 cell noCPT 9.2µM, DT40 TDP1 CPT 8.2µM
COCCCNC(=O)c1cc(Sc2nnc(C)s2)nc2ccccc12	none
CCCN1CCC(C(=O)NC(c2ccc(F)cc2)c2ncccc2C)CC1 (centres undefined)	DT40 TDP1 CPT inconclusive
Cc1nc(C(=O)O)cc([N+](=O)[O-])c1C	TDP1 cell noCPT inconclusive
O=C(NN=Cc1ccccc1)C(Oc1ccccc1)c1ccccc1 (centres undefined)	TDP1 cell noCPT inconclusive, DT40 TDP1 CPT inconclusive
CN1CCN(c2ccc(S(=O)(=O)N3CCOCC3)cc2NC(=O)COc2ccc(F)cc2Cl)CC1	TDP1 cell noCPT inconclusive, DT40 TDP1 CPT 26µM
S=C(NCCc1ccccc1)Nc1ccccn1	TDP1 cell noCPT 18.4µM, DT40 TDP1 CPT 6.51µM
Cc1noc(C)c1COc1cccc(C(=O)OC(C)C(=O)Nc2ccc3c(c2)OCO3)c1 (centres undefined)	HT1080 IDH1KD tx 5µM, HT1080NT lethal 10µM, TDP1 cell noCPT 0.82µM, DT40 TDP1 CPT 1µM
COCOCCn1cc(CN2CCS(=O)(=O)N(Cc3ccc(-c4ccncc4)cc3)C(C(C)C)C2=O)nn1 (centres undefined)	none
CCCCN(C)C(=O)c1sc(=O)n(Cc2c(C)cccc2C)c1C	TDP1 cell noCPT inconclusive, DT40 TDP1 CPT inconclusive
CCS(=O)(=O)N1CCC2(CC1)OCCN2S(=O)(=O)c1ccc(C)cc1	none
